Measured values: PubChem BioAssay (EPA / NIEHS)
Activity calls are given as the source filed them. How the source made its calls: active means hit-call score of the fitted dose curve at least 0.9, where 1 is the maximum; inactive means score below 0.9.

Experiment: ATG_NF_kB_CIS: Attagene CIS-FACTORIAL HepG2 Assay for human Nuclear Factor Kappa B (NF-kB) (AID 2282991)
Settings: HepG2 Attagene cis-factorial NF-kB reporter mRNA; actives raise or lower the signal
Method in brief: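 Multiplexed cis-reporter assay in transiently transfected HepG2. 24 h treatment; RNA isolated, RT-PCR, labelled fragments resolved by CE. DMSO baseline.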

| Structure (SMILES) | AC50 | outcome |
| --- | --- | --- |
| COc1cccc2c1C(=O)c1c(O)c3c(c(O)c1C2=O)C[C@@](O)(C(=O)CO)C[C@@H]3O[C@H]1C[C@H](N)[C@H](O)[C@H](C)O1 | 0.653 µM (active) |  |
| Cc1ccc(N(C)C)cc1 |  | inactive |
| CC1=C(/C=C/C(C)=C/C=C/C(C)=C/CO)C(C)(C)CCC1 |  | inactive |
| COc1cc(/C=C/C(=O)CC(=O)/C=C/c2ccc(O)c(OC)c2)ccc1O | 33.4 µM (active) |  |
| CNC(=O)[C@H]1O[C@@H](n2cnc3c(NCc4cc(Cl)ccc4OCc4cc(C)no4)ncnc32)[C@H](O)[C@@H]1N |  | inactive |

Experiment: ATG_NRF2_ARE_CIS: Attagene CIS-FACTORIAL HepG2 Assay for human Nuclear Factor Erythroid 2 Related Factor 2 (NFR2) response to Antioxidant Response Elements (ARE) (AID 2282992);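 on AC50: reporter mRNA level measured by RT-PCR and capillary electrophoresis fluorescence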
Settings: HepG2 Attagene ARE/NRF2 reporter, transcription factor activity; actives raise or lower the signal
Method in brief: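 Endogenous transcription factor activity in human liver HepG2 cells is tracked via a cis-element-driven reporter within a multiplexed set. mRNA induction is read by RT-PCR and capillary electrophoresis after 24 h, with DMSO as baseline.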

| Structure (SMILES) | outcome | AC50 |
| --- | --- | --- |
| COc1cc(S(=O)(=O)O)c(C)cc1N=Nc1c(O)ccc2cc(S(=O)(=O)O)ccc12 | inactive |  |
| COCCOC[C@H](CC1(C(=O)NC2CCC(C(=O)O)CC2)CCCC1)C(=O)Oc1ccc2c(c1)CCC2 (stereo partly specified) | inactive |  |
| CN1CCCC1=O | inactive |  |
| COc1ccc(S(=O)(=O)N2C(=O)[C@@](c3ccccc3OC)(N3C[C@H](O)C[C@H]3C(=O)N(C)C)c3cc(Cl)ccc32)c(OC)c1 | inactive |  |
| CCOC(=O)CCC(=O)OCC | inactive |  |
| COc1ccc2c(c1)c(CC(=O)O)c(C)n2C(=O)c1ccc(Cl)cc1 | inactive |  |
| NS(=O)(=O)c1cc2c(cc1Cl)NCNS2(=O)=O | inactive |  |
| CCCCCCCCCCCCCO |  | 57.4 µM (active) |
| COc1cccc2c1C(=O)c1c(O)c3c(c(O)c1C2=O)C[C@@](O)(C(=O)CO)C[C@@H]3O[C@H]1C[C@H](N)[C@H](O)[C@H](C)O1 |  | 1.56 µM (active) |
| CC=Cc1ccc(O)c(OC)c1 |  | 16.2 µM (active) |
| Cc1ccc(Cl)cc1 | inactive |  |
